Test results reported in PubChem BioAssay (NCATS).
Records with an inconclusive call do not appear. Calls of active or inactive are those of the source. The call rests on the fitted dose curve; in most records, active means well fitted curve in the direction sought with a large enough effect; inconclusive means small, poorly fitted or top-dose-only effect, or another doubt; inactive means no such curve, though single readings can be large; an effect the other way counts as inactive or inconclusive.

Key:
[1] = Cellular Toxicity (caspase-3) Mesangial (AID 660); settings: mesangial cells, normalized: DMSO 0%, 100 µM tamoxifen 100%; at 91.7 µM (top of the series);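 further: combined caspase 3 and 7 activity read by Caspase-Glo luminescence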
In short: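 Human renal glomerular mesangial cells, 1000/well, 5 h at 37 C before 16 h compound treatment. Caspase-Glo 3/7 luminescence after 20 min; normalized to DMSO and 100 uM tamoxifen, AC50 from Hill fit.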

[2] = Cellular Toxicity (caspase-3) SK-N-SH (AID 661);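 further: 0% = DMSO basal and 100% = 10 µM staurosporine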
In short: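 Human SK-N-SH neuroblastoma cells, 1500/well, were exposed to compounds for 16 hours at 37 °C. Caspase-Glo 3/7 luminescence was normalized to DMSO (basal) and 10 uM staurosporine (100%), and AC50 came from a Hill fit.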

[3] = Cellular Toxicity (caspase-3) H-4-II-E (AID 663); settings: H-4-II-E rat hepatoma, scaled: DMSO 0%, 100 µM tamoxifen 100%; at 92.2 µM (top of the series);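 further: cells exposed to compound for 16 hr before readout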
In short: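 Rat hepatoma H-4-II-E cells (1500/well) plated 5 hr, then exposed to compound titrations for 16 hr at 37 °C. Caspase-Glo 3/7 luminescence read after 20 min at RT; data normalized to DMSO and 100 uM tamoxifen, AC50 from Hill fits.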

[4] = Cellular Toxicity (caspase-3) Hek293 (AID 664); settings: HEK293 caspase-3 activation, DMSO = 0%, 100 µM tamoxifen = 100%; at 92.2 µM (top of the series);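 further: cells exposed to compound for 16 h at 37 °C before readout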
In short: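 HEK293 cells in complete medium treated 16 h at 37 °C, then Caspase-Glo 3/7 luminescence read after 20 min at room temperature. Normalized to DMSO and 100 uM tamoxifen; AC50 from Hill fit of concentration-response.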

[5] = Cellular Toxicity (caspase-3) N2a (AID 665);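 further: compound exposure lasted 16 h at 37 °C before readout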
In short: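 Mouse N2a neuroblastoma cells, 1500 per well, treated 16 h at 37 °C in complete medium; caspase-3/7 activity by Caspase-Glo luminescence after 1 h. Normalized to DMSO and 10 uM staurosporine; AC50 from Hill fits.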

[6] = Cellular Toxicity (caspase-3) NIH 3T3 (AID 666);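 further: caspase signal read after 16 h compound exposure; 0% = DMSO basal and 100% = 100 µM tamoxifen stimulation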
In short: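 Mouse NIH 3T3 fibroblasts (1000/well) treated 16 h at 37 C; caspase-3/7 activity measured by Caspase-Glo 3/7 luminescence after 20 min. Normalized to DMSO and 100 uM tamoxifen; AC50 from Hill fits.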

[7] = Cellular Toxicity (caspase-3) Renal Proximal Tubule (AID 667); settings: Potency: caspase-3 activation;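 further: cells exposed to compound for 16 hours at 37 °C before detection; 0% = DMSO basal and 100% = 10 µM staurosporine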
In short: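 Primary rat proximal tubule cells, 1000/well, 5 h plating at 37 °C, then compound 16 h at 37 °C. Caspase-Glo 3/7 reagent, 1 h RT, luminescence. Normalized to DMSO (basal) and 10 uM staurosporine (100%); Hill-fit AC50.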

[8] = target: Cytochrome P450 3A4 (Homo sapiens) (UniProt P08684); assay: qHTS Assay for Inhibitors and Substrates of Cytochrome P450 3A4 (AID 884); further: on the % scale 0 is the no-effect control and ±100 the full control effect; nearly all actives have a fitted effect of over 50% in size
In short: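 20 nM human CYP3A4 with 25 uM Luciferin-PPXE (at KM) in 200 mM KPO4, preincubated 10 min with compound; NADPH regeneration started a 60 min RT reaction. Luciferin detected by luminescence, normalized to 57 uM ketoconazole as full inhibition.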

[9] = Cell Viability - LYMP2-001 (AID 921);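 further: 0% = DMSO only and full inhibition = tetraoctylammonium bromide control wells; nearly all actives have a fitted effect of over 70% in size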
In short: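 Human lymphoblastoid cells (Coriell), 2500 per well, were preincubated 5 hr at 37 C, then exposed to compounds in complete medium for 24 hr at 37 C. Cellular ATP was read by CellTiter-Glo luminescence; AC50 from Hill fits of concentration-response data.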

[10] = MultiTox-Fluor Cytotoxicity Assay - LYMP1-001 - Dead Cells (AID 946);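 further: 0% = DMSO and 100% = tetraoctylammonium bromide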
In short: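 AC50 from Hill fit of concentration-response; data normalized to DMSO (basal) and 15 uM tetraoctylammonium bromide (100%). LYMP1-001 lymphoblastoid cells, 2500/well, 16 hr compound at 37 C; dead-cell protease fluorescence, Ex/Em 485/520.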

[11] = MultiTox-Fluor Cytotoxicity Assay - LYMP1-001 - Live Cells (AID 947);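 further: 0% = DMSO only and full inhibition = tetraoctylammonium bromide control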
[12] = Cell Viability - LYMP1-002 - Assay at 16 hr (AID 948);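 further: 0% = DMSO alone and full effect = 92 µM tetraoctylammonium bromide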
In short: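 Human lymphoblastoid cells (LYMP1-002), 2500/well, were preincubated 5 hr at 37 C, then exposed to compounds for 16 hr at 37 C in complete medium. Cellular ATP was read by CellTiter-Glo luminescence after 30 min at room temperature; AC50 from Hill fits.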

[13] = MultiTox-Fluor Cytotoxicity Assay - LYMP1-002 - Live Cells (AID 955); further: on the % scale 0 is the no-effect control and ±100 the full control effect
In short: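 Human lymphoblastoid LYMP1-002 cells, 2500/well, treated 16 h at 37 C in complete medium. Live-cell protease activity via GF-AFC fluorescence (Ex/Em 405/510) after 60 min reagent incubation; AC50 from Hill fits.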

[14] = MultiTox-Fluor Cytotoxicity Assay - LYMP1-003 - Dead Cells (AID 961);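 further: 0% = DMSO and 100% = tetraoctylammonium bromide; nearly all actives have a fitted effect of over 70% in size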
In short: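 Human lymphoblastoid LYMP1-003 cells (2500/well) were treated with compounds for 16 hr at 37 C in complete medium. Dead-cell protease release was read by bis-AAF-R110 fluorescence (Ex/Em 485/520). AC50 came from Hill fits, normalized to DMSO and 15 uM tetraoctylammonium bromide.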

[15] = MultiTox-Fluor Cytotoxicity Assay - LYMP1-003 - Live Cells (AID 962);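 further: 0% = DMSO only and full loss = 92 µM tetraoctylammonium bromide; cytotoxic hits lower the live-cell protease signal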
In short: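 LYMP1-003 lymphoblastoid cells, 2500/well in complete medium, treated 16 h at 37 C; live-cell protease cleavage of GF-AFC read by fluorescence (Ex/Em 405/510) after 60 min reagent; AC50 from Hill fits of concentration-response.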

[16] = Cell Viability - LYMP1-003 - Assay at 24 hr (AID 963);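 further: plate controls were DMSO only for no effect and tetraoctylammonium bromide positive control for full effect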
In short: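 Human lymphoblastoid LYMP1-003 cells, 2500/well, treated 24 h at 37 C in complete medium. Viability read as intracellular ATP by CellTiter-Glo luminescence after 30 min at room temperature; AC50 from Hill-equation fits of qHTS concentration-response.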

[17] = Cell Viability - LYMP1-003 - Assay at 40 hr (AID 964); further: on the % scale 0 is the no-effect control and ±100 the full control effect; nearly all actives have a fitted effect of over 60% in size
In short: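 LYMP1-003 human lymphoblastoid cells, 2500/well, preincubated 5 h at 37 C, then treated with compound for 40 h at 37 C. Intracellular ATP read by CellTiter-Glo luminescence after 30 min at room temperature; AC50 from Hill-equation fits.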

[18] = Cell Viability - LYMP2-003 (AID 965);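 further: cells exposed to compounds for 24 h before reading; 0% = DMSO only and full effect = 92 µM tetraoctylammonium bromide; nearly all actives have a fitted effect of over 50% in size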
In short: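 Human lymphoblastoid cells (2500/well) were pre-incubated 5 hr at 37 C, then exposed to compounds over a concentration range for 24 hr at 37 C. Intracellular ATP was read by CellTiter-Glo luminescence; AC50 came from Hill-equation fits.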

[19] = MultiTox-Fluor Cytotoxicity Assay - LYMP1-002 - Dead Cells (AID 960);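 further: 0% = DMSO and 100% = tetraoctylammonium bromide; nearly all actives have a fitted effect of over 60% in size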
In short: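 Human lymphoblastoid LYMP1-002 cells, 2500/well, treated 16 h at 37 C; dead-cell protease cleavage of bis-AAF-R110 read by fluorescence (485/520); normalized to DMSO and 15 uM tetraoctylammonium bromide; AC50 from Hill fit.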

Chain of Cytochrome P450 3A4 (Homo sapiens) (P08684 whole entry, looked up): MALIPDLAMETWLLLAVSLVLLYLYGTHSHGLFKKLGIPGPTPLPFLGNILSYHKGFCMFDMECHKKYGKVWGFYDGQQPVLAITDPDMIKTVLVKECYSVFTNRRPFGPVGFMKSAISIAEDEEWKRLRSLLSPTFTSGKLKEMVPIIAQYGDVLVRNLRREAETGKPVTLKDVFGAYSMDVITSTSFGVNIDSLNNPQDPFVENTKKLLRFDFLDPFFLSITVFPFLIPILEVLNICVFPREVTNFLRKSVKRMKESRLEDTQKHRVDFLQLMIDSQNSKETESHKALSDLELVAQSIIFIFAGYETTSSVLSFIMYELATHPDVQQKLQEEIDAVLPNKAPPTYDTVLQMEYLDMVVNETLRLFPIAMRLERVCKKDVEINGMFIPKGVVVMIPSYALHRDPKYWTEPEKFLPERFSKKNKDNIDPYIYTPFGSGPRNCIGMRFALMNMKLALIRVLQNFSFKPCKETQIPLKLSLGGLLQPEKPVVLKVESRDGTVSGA

COC(=O)c1ccccc1
inactive: caspase-3 activation [1] 0.596% | outcome [2] | caspase-3 activation [3] 3.83% | caspase-3 activation [4] -1.66% | outcome [5] | outcome [6] | Potency [7] | Potency [8] | Potency [9] | outcome [10] | outcome [11] | outcome [12] | outcome [13] | Potency [14] | Potency [15] | Potency [16] | Potency [17] | Potency [18]

Cc1cc(C(=O)O)ccc1[N+](=O)[O-]
inactive: caspase-3 activation [1] 0.159% | outcome [2] | caspase-3 activation [3] -0.927% | caspase-3 activation [4] 1.07% | outcome [5] | outcome [6] | Potency [7] | Potency [8] | Potency [9] | outcome [10] | outcome [11] | outcome [12] | outcome [13] | Potency [14] | Potency [15] | Potency [16] | Potency [17] | Potency [18]

Cc1cccc([N+](=O)[O-])c1C(=O)O
inactive: caspase-3 activation [1] -0.481% | outcome [2] | caspase-3 activation [3] 1.44% | caspase-3 activation [4] 2.11% | outcome [5] | outcome [6] | Potency [7] | Potency [8] | Potency [9] | outcome [10] | outcome [11] | outcome [12] | outcome [13] | outcome [19] | Potency [15] | Potency [16] | Potency [17] | Potency [18]

Clc1cc(Cl)cc(Cl)c1
inactive: caspase-3 activation [1] -0.669% | outcome [2] | caspase-3 activation [3] 0.838% | caspase-3 activation [4] 0.505% | outcome [5] | outcome [6] | Potency [7] | Potency [8] | Potency [9] | outcome [10] | outcome [11] | outcome [12] | outcome [13] | outcome [19] | Potency [15] | Potency [16] | Potency [18]

O=CNc1ccccc1
inactive: caspase-3 activation [1] -0.303% | outcome [2] | caspase-3 activation [3] 0.272% | caspase-3 activation [4] 1.41% | outcome [5] | outcome [6] | Potency [7] | Potency [8] | Potency [9] | outcome [10] | outcome [11] | outcome [12] | outcome [13] | Potency [14] | Potency [15] | Potency [16] | Potency [17] | Potency [18]

CCCCC(CC)COCC1CO1 (stereo not given)
inactive: caspase-3 activation [1] -0.684% | outcome [2] | caspase-3 activation [3] -0.156% | caspase-3 activation [4] -2.33% | outcome [5] | outcome [6] | Potency [7] | Potency [8] | Potency [9] | outcome [10] | outcome [11] | outcome [12] | outcome [13] | Potency [14] | Potency [15] | Potency [16] | Potency [17] | Potency [18]

CC(=O)Nc1ccc(N)cc1
inactive: caspase-3 activation [1] 0.253% | outcome [2] | caspase-3 activation [3] -0.322% | caspase-3 activation [4] -0.0268% | outcome [5] | outcome [6] | Potency [7] | Potency [8] | Potency [9] | outcome [10] | outcome [11] | outcome [12] | outcome [13] | Potency [14] | Potency [15] | Potency [16] | Potency [17] | Potency [18]

C=C(C)C(=O)OCCCCCC
inactive: caspase-3 activation [1] 0.76% | outcome [2] | caspase-3 activation [3] 0.664% | caspase-3 activation [4] -0.643% | outcome [5] | outcome [6] | Potency [7] | Potency [8] | Potency [9] | outcome [10] | outcome [12] | outcome [13] | Potency [14] | Potency [15] | Potency [16] | Potency [17] | Potency [18]

COC(=O)CCCC(=O)OC
inactive: caspase-3 activation [1] -0.518% | outcome [2] | caspase-3 activation [3] -0.182% | caspase-3 activation [4] -0.162% | outcome [5] | outcome [6] | Potency [7] | Potency [8] | Potency [9] | outcome [10] | outcome [12] | outcome [13] | outcome [19] | Potency [14] | Potency [15] | Potency [16] | Potency [17] | Potency [18]
